# According to article PMC8384837, “Expanding the binding specificity for RNA recognition by a PUF domain”:
# Tests used:
# Assay in all cases: yeast three-hybrid, YBZ-1, SC-Leu-His + 0.5 mM 3-AT, 4 days
# Details in all cases: tags: N-Gal4 AD-HA kept; label: inside an RPR1-promoter hybrid RNA with tandem MS2 sites; ssRNA
# [1] = biological target: PUM1 PUF domain R5-LYG (Homo sapiens, UniProt Q14671 828-1176, C1007L;R1008Y;Q1011G)
# Outline: (§1)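 The interaction score is the log change in how often each variant appears, from input to selection. Frequencies came from PCR-amplified, Illumina-sequenced repeat regions of Pumilio-1 PUF domain libraries grown in strain YBZ-1 (LexA–MS2 coat fusion, HIS3 reporter) alongside matching RNA elements. Input plates were SC-Leu and selection plates were SC-Leu-His + 0.5 mM 3-AT, each for four days, and the log2 calculation used a pseudocount of 1 where a variant was absent.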
# [2] = biological target: PUM1 PUF domain R3-LFT (Homo sapiens, UniProt Q14671 828-1176, C935L;R936F;Q939T)
# Outline: as §1
# [3] = biological target: PUM1 PUF domain R3-IFV (Homo sapiens, UniProt Q14671 828-1176, C935I;R936F;Q939V)
# Outline: as §1
# [4] = biological target: PUM1 PUF domain R5-WHC (Homo sapiens, UniProt Q14671 828-1176, C1007W;R1008H;Q1011C)
# Outline: as §1
# [5] = biological target: PUM1 PUF domain R5-FHT (Homo sapiens, UniProt Q14671 828-1176, C1007F;R1008H;Q1011T)
# Outline: as §1
# [6] = biological target: PUM1 PUF domain R7-RSR (Homo sapiens, UniProt Q14671 828-1176, S1079R;N1080S;E1083R)
# Outline: as §1
# [7] = biological target: PUM1 PUF domain R8-KFA (Homo sapiens, UniProt Q14671 828-1176, N1122K;Y1123F;Q1126A)
# Outline: as §1
# [8] = biological target: T1, PUM1 PUF domain R6-CWR (Homo sapiens, UniProt Q14671 828-1176, N1043C;Y1044W;Q1047R)
# T1 sequence: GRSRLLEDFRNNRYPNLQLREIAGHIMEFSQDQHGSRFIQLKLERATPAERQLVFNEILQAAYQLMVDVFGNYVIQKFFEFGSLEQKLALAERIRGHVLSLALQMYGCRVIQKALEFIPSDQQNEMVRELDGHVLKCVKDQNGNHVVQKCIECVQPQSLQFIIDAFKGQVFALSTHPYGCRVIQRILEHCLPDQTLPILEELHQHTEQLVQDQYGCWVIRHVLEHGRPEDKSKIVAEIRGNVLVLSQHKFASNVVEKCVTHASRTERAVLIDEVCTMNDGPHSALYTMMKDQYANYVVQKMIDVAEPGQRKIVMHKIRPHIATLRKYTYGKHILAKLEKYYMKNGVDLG
# Outline: as §1
# [9] = biological target: PUM1 PUF domain R3-DHV (Homo sapiens, UniProt Q14671 828-1176, C935D;R936H;Q939V)
# Outline: as §1
# [10] = biological target: PUM1 PUF domain R1-KVS (Homo sapiens, UniProt Q14671 828-1176, S863K;R864V;Q867S)
# Outline: as §1
sequence,measurement,setting,value
GGCUAGAACUAGUGGAUCCCCCGGCGCCCGGCGGCUCGAGCCCGGGUAAGUGUUAAUAGUCUGCAUGCCGCCGGGCGCCAUGCCUGCAGGUCGACUCUAGAAAACAUG,binding signal,[1],2.42 log2 enrichment (interaction score)
GGCUAGAACUAGUGGAUCCCCCGGCGCCCGGCGGCUCGAGCCCGGGUAAGUGUAAUUAGUCUGCAUGCCGCCGGGCGCCAUGCCUGCAGGUCGACUCUAGAAAACAUG,binding signal,[2],5.16 log2 enrichment (interaction score)
same,binding signal,[3],4.5 log2 enrichment (interaction score)
GGCUAGAACUAGUGGAUCCCCCGGCGCCCGGCGGCUCGAGCCCGGGUAAGUGUCAAUAGUCUGCAUGCCGCCGGGCGCCAUGCCUGCAGGUCGACUCUAGAAAACAUG,binding signal,[4],3.6 log2 enrichment (interaction score)
same,binding signal,[5],2.81 log2 enrichment (interaction score)
GGCUAGAACUAGUGGAUCCCCCGGCGCCCGGCGGCUCGAGCCCGGGUAAGUCUAAAUAGUCUGCAUGCCGCCGGGCGCCAUGCCUGCAGGUCGACUCUAGAAAACAUG,binding signal,[6],3.42 log2 enrichment (interaction score)
GGCUAGAACUAGUGGAUCCCCCGGCGCCCGGCGGCUCGAGCCCGGGUAAGUGUAAAUAGUCUGCAUGCCGCCGGGCGCCAUGCCUGCAGGUCGACUCUAGAAAACAUG,binding signal,[7],4.75 log2 enrichment (interaction score)
same,binding signal,[1],3.46 log2 enrichment (interaction score)
same,binding signal,[8],5.42 log2 enrichment (interaction score)
same,binding signal,[3],4.8 log2 enrichment (interaction score)
same,binding signal,[9],4.2 log2 enrichment (interaction score)
GGCUAGAACUAGUGGAUCCCCCGGCGCCCGGCGGCUCGAGCCCGGGUAAGUGUAAAUUGUCUGCAUGCCGCCGGGCGCCAUGCCUGCAGGUCGACUCUAGAAAACAUG,binding signal,[10],4.64 log2 enrichment (interaction score)
GGCUAGAACUAGUGGAUCCCCCGGCGCCCGGCGGCUCGAGCCCGGGUAAGUUUAAAUAGUCUGCAUGCCGCCGGGCGCCAUGCCUGCAGGUCGACUCUAGAAAACAUG,binding signal,[6],4.84 log2 enrichment (interaction score)
GGCUAGAACUAGUGGAUCCCCCGGCGCCCGGCGGCUCGAGCCCGGGUAAGUGUAAGUAGUCUGCAUGCCGCCGGGCGCCAUGCCUGCAGGUCGACUCUAGAAAACAUG,binding signal,[2],6.89 log2 enrichment (interaction score)
same,binding signal,[3],3.32 log2 enrichment (interaction score)
same,binding signal,[9],1.77 log2 enrichment (interaction score)
GGCUAGAACUAGUGGAUCCCCCGGCGCCCGGCGGCUCGAGCCCGGGUAAGUGUAAAUCGUCUGCAUGCCGCCGGGCGCCAUGCCUGCAGGUCGACUCUAGAAAACAUG,binding signal,[10],5.01 log2 enrichment (interaction score)
GGCUAGAACUAGUGGAUCCCCCGGCGCCCGGCGGCUCGAGCCCGGGUAAGCGUAAAUAGUCUGCAUGCCGCCGGGCGCCAUGCCUGCAGGUCGACUCUAGAAAACAUG,binding signal,[7],6.97 log2 enrichment (interaction score)
